These sequences were tested on VDR:RXRa (NR concentration 270 nM, RXRa partner concentration 90 nM) (assay: PBM binding z-score (relative to random genomic background probes); higher = stronger binding; sequences stand for … in GC…GCGATTGACAGCGTAGAATGAAGG).
Description: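 Protein-binding microarray (Agilent 4x180K custom design, double-stranded 60-nt probes: 5' GC cap, 34-nt variable region, 24-nt constant primer region; full probe sequence given). Purified or IVT nuclear receptor:RXRα heterodimers (3:1 NR:RXRα, mostly 270:90 nM) or homodimers were incubated for 1 h in PBS with 2% milk and no ligand, then detected with Alexa488 antibodies. Fluorescence from o1-orientation probes (~5 replicates averaged) was converted to z-scores against 500 random hg19 background probes. Variable regions are seed direct-repeat (DR0–DR5) sites, all their single-nucleotide variants and half-site ablations.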
In the case of TCATATAGGTAGAGGTGAAAGTCGAACGATATGA, the PBM binding z-score is reported as 0.794. With CGTCCAATGTCAAAGGTCAGTGAAGAGATGACGG the PBM binding z-score was 3.72. CGAACTAGGTCATTGACAGGCCAGTGAATAGTAA gave a PBM binding z-score of 1.88. GCTATTAGTTGAAAGGCCAACCGAATGATTCTCG showed a PBM binding z-score of -0.0343. Sequence AGAATGAGGTTACCCAAGATCAGGGAAACGCTTG has a PBM binding z-score of 1.55. Work on CCTGCTAGGTTAATGGTCAGCTAAAGCAGCTCGC yielded a PBM binding z-score of -0.293. For CTCGAAAGGCCGGTTGAGGTGAGTATACGGATAA, the PBM binding z-score was -0.304. CCTAGTTGGTGAAGGTCACACACGCTATAGGTAC was tested, and the PBM binding z-score was 3.4. CCTAGCAGGCCCATCTGGGTCACTCAAGGCTTGA was tested, and the PBM binding z-score was -0.0613. Work on CGAACTAGGTCAGAACCGGACAGTGAAGGATGAT yielded a PBM binding z-score of 0.264. In the case of CGAACTAGGTCAAGGTCAAAGTCGGTTTGTGCCA, the PBM binding z-score is reported as 4.97. Sequence TAACCTAGGTCATTGGGCCAGTATAGTACGCATC has a PBM binding z-score of 2.89. In the case of TCTGCTAGGTCAACGATGGTCAGCTAATCTGCTA, the PBM binding z-score is reported as 1.54. TCGAGTAGGTTACCAATGGGGCATTGAGCTTTCT gave a PBM binding z-score of -0.0858. Sequence GGAACGAAGGCAAAGTTGATAGCATCTGTCGACG has a PBM binding z-score of -0.832. With CCTCGGAGGACAACATGAGGTCAGAGCTGCCAGA the PBM binding z-score was 2.98. Sequence CCGATTGGGGCAAAGGTTACCATACTCAGTACGA has a PBM binding z-score of 1.6. GGAACGAGGGCTAGTTGATAGCAGAGTTTGATGG was tested, and the PBM binding z-score was -0.607. TTACCAAGGTGAAAGGTCGATGATGCACGCCTTG was tested, and the PBM binding z-score was 2.23. Sequence AGAATGAGGTTATTAAGATCACGGAATTGCGGTC has a PBM binding z-score of 3.68. Sequence TCTTGTAGATCAATAGAGGTTAAGAATGTGCGCT has a PBM binding z-score of 1.27. Work on AATACAGGGTCATCGTAGGCCAGAGTACGCACAG yielded a PBM binding z-score of 5.37. With TCTATTAGTTGATTAGGGCAACCAAAACAGCGGA the PBM binding z-score was 0.701. With ACTTACGGGTCAACGAGGTAATAGCACGCGTATA the PBM binding z-score was 6.51. With CGTCCAAGGTCATAGGAGGGCAGTGAAGACAGAT the PBM binding z-score was 5.36. With AGCTCTAGGTAAGACTCAGTTCAGTGAAGAACGC the PBM binding z-score was 0.321. Sequence CCTTACGGGTCACGGACAGGTTATAGCATTTGGA has a PBM binding z-score of 4.74. CGAACTAGGTCATTTACAGGACAGTGAATAGTAA showed a PBM binding z-score of 2.14. For ATCTCTAGGTAACAAGTTCAGTAAAAGAGAGGAC, the PBM binding z-score was 1.96. GTACCAATGTGAATAGGTCGTTGATGAGTAGGCG showed a PBM binding z-score of -0.000523. TCGAGGAGGTTACCAATGGGGCATTCAGCTTTCT gave a PBM binding z-score of 1.13. TTACTAAGGTGAAGGTCGTTGATCCCTCTGTAGA was tested, and the PBM binding z-score was 1.73. Sequence AGAATGAGGTTATACGTAGATCGGGGAAGAAAGT has a PBM binding z-score of 1.43. CCGGCTGGGGCAAAGGTTACCATACTCAGTACGA showed a PBM binding z-score of 1.58. Sequence CGAACTAGGCCAGAACAGGACAGTGAAGGATGAT has a PBM binding z-score of -0.283. CATACAGGGTCAGCTAGGCCAGCGTAGGGACGGC gave a PBM binding z-score of 3.62. In the case of AGTATTAGTTGAGACGAGGGCAACCGATAGGTTG, the PBM binding z-score is reported as 0.873. Work on TCATATAGGTAAATGCTAGGTGACAGTCCGATCT yielded a PBM binding z-score of 0.746. Work on ATCTCTCGGTAAAGTTCAGTGAAAGATCGATAGA yielded a PBM binding z-score of 1.1. Sequence TCTTGTAGATCAGCAGGTTTAGAAAGCTGGCCAA has a PBM binding z-score of 0.532.
